About 79,000 compounds went through this panel and 15% of them were active in at least one assay; those are over-represented in the sample as a whole. Unmarked numbers belong to inactive results. Activity calls are given as the source filed them. Rule as the data show it: active = growth inhibition above about 70%; inactive = the rest.
Assays:
[1] = NCI Yeast Anticancer Drug Screen. Data for the rad50 strain (AID 155);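 also: 0% = growth of vehicle-only cultures of the same strain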; details: S. cerevisiae rad50 strain growth inhibition; at 50.0 µM; active compounds read high
Summary of the method: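 DNA repair mutant yeast, compound exposure, growth read-out; inhibition is taken relative to vehicle.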

[2] = NCI Yeast Anticancer Drug Screen. Data for the mec2-1 strain (AID 157); details: S. cerevisiae mec2-1 strain, at 50.0 µM, active compounds read high
Summary of the method: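 Using mec2-1 yeast: add compound, measure growth, express inhibition versus vehicle-treated cultures.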

[3] = NCI Yeast Anticancer Drug Screen. Data for the sgs1 mgt1 strain (AID 161);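 also: 0% = growth of cultures given vehicle only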; details: S. cerevisiae sgs1 mgt1 strain, at 50.0 µM, active compounds read high
Summary of the method: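 Growth of a repair-deficient yeast mutant was monitored after compound treatment and expressed as inhibition relative to vehicle-treated cultures.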

[4] = NCI Yeast Anticancer Drug Screen. Data for the cln2 rad14 strain (AID 165);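 also: 0% = growth equal to vehicle treated cultures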; details: S. cerevisiae cln2 rad14 strain, at 50.0 µM, active compounds read high
Summary of the method: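 Yeast strain cln2 rad14, bearing defects in cell cycle control and DNA repair, serves as the test system; values reflect growth inhibition compared with vehicle.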

[5] = NCI Yeast Anticancer Drug Screen. Data for the bub3 strain (AID 167); details: S. cerevisiae bub3 mutant strain, at 50.0 µM, active compounds read high
Summary of the method: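 In this screen, a yeast mutant lacking normal mitotic checkpoint function is challenged with compound. Relative growth versus vehicle gives the inhibition value.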

[6] = NCI Yeast Anticancer Drug Screen. Data for the mlh1 rad18 strain (AID 175); details: S. cerevisiae mlh1 rad18 strain growth inhibition; at 50.0 µM; active compounds read high
Summary of the method: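 Steps: expose repair-defective yeast to compound; measure growth; express inhibition against vehicle-treated controls.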

Row | Structure (SMILES) | growth inhibition [1] | growth inhibition [2] [%] | growth inhibition [3] [%] | growth inhibition [4] [%] | growth inhibition [5] [%] | growth inhibition [6]
1 | COc1ccc2c(c1OC)C(=O)C2 | -21.1% | 12.1 | -20.9 | 9 | -16.8 | -2.35%
2 | CCCCCCCCCCCCn1c2nc(=O)[nH]c(=O)c-2nc2ccccc21 | -3.35% | 3.75 | -8.15 | 4.25 | -0.2 | -26.1%
3 | C[N+](C)(CCO)CCO | 3.15% | -8 | -8.5 | 14.8 | 0.85 | 13.1%
4 | C=COC(=O)N1CCCCC1 | -5.75% | 15.8 | 0.5 | -13.7 | -30.1 | 27.4%
5 | CC(=O)c1cc(Cl)ccc1OCC(O)CNc1ccc(Cl)cc1C(=O)c1ccccc1 (stereo unspecified) | 17.6% | 37.6 | 10.3 | 34 | -3.85 | 7.15%
6 | Cc1ccc(Cl)c(NC(=O)c2ccccc2Cl)c1 | 6.2% | 8.2 | 18.8 | -8 | 12.4 | 30.9%
7 | COc1ccc(N/N=C2\CCOc3ccc(C)cc3C2=O)cc1 | 53.6% | 27.8 | 42.5 | 14.6 | 52 | 46.7%
8 | Cc1ccc2c(c1)OC(=O)CC2 | 10.3% | -9.65 | -3.25 | -18.8 | -4.1 | -4.3%
9 | CC(=O)Oc1ccc(CCNC(c2ccccc2)c2ccccc2)cc1OC(C)=O | 44% | 13.2 | 42.5 | -7.6 | -17.4 | 38.3%
10 | COc1ccc2nc3cc([N+](=O)[O-])ccc3c(Nc3ccc(S(=O)(=O)NC(C)=O)cc3)c2c1 | 76.3% (active) | 36.4 | 67.8 | 36 | 64.5 | 75.2% (active)
11 | O=C1O[C@H]2C3C4CCC(C4[C@@H]2I)[C@H]13 (stereo partly specified) | -13.7% | -13.8 | -9.1 | 19.9 | 14.1 | 16.6%
12 | Cc1cc2ccccc2[nH]1 | 33.9% | -15.3 | -3.65 | 3.1 | 2.75 | 10%
13 | CCOC(=O)/N=c1/nc2ccn(C)c2c(NC(=O)OCC)s1 | 15.1% | -3.5 | -5 | 11 | 7.9 | -15.8%
14 | CCOC(=O)C(/C=N/Nc1ccc([N+](=O)[O-])cc1[N+](=O)[O-])Oc1cccc(OC)c1 (stereo unspecified) | -8.85% | -8.4 | -19.8 | -15.1 | -8.75 | -1.55%
15 | COc1ccc2nccc(C(=O)CCC3CCN(C(=O)c4ccc([N+](=O)[O-])cc4)CC3C(CBr)CCBr)c2c1 (stereo unspecified) | 16.7% | 6.35 | 26.6 | -1.85 | 6.2 | 34.2%
16 | CCOC(=O)C(Cc1cc(C)c(O)c(I)c1)NC(C)=O (stereo unspecified) | -18.4% | -1.1 | -11.2 | 4.2 | 5.85 | -5.85%
17 | CC12CCC(=O)C=C1CCC1C2C(O)CC2(C)C1CCC2(O)C(=O)COC(=O)C1C2C=CC(C2)C1C(=O)O (stereo unspecified) | 24.1% | 9.45 | 25 | 12.1 | -6.85 | 25.1%
18 | CCCc1ccc(OCC(=O)O)c(OC)c1 | -2.45% | -1.25 | 0.95 | 4.4 | -22.5 | -7.45%
19 | Cc1ccc(NC(=O)CCC(=O)C(C)C(=O)c2ccccc2)cc1C (stereo unspecified) | -72.1% | -7.6 | -14.3 | -55.7 | -12.8 | -9.4%
20 | N#CCCN(CCC#N)c1ccc(C=Nc2ccc(F)cc2)cc1 | 20% | 9.65 | 11.9 | 15.8 | 18.5 | 45.2%
21 | O=C(NN=C1CCCCC1)c1ccccc1 | -6% | -10.1 | -9.9 | -25.8 | -17.4 | 0.2%

Row | Structure (SMILES) | growth inhibition [1] | growth inhibition [2] [%] | growth inhibition [3] [%] | growth inhibition [4] [%] | growth inhibition [5] [%] | growth inhibition [6]
22 | CCN(CC)CCOC(=O)C1c2ccccc2Oc2ccccc21 | 25.2% | -31.5 | 9.1 | 13.9 | 21.4 | 15.3%
23 | CN(C)c1ccc(/C=N/NS(=O)(=O)c2ccc(N)cc2)cc1 | -4.4% | -9.95 | 18.8 | -3.45 | -32.2 | -12.6%
24 | CCCCCCCCCCCCCCCCCC(=O)N/N=C/c1ccc(Cl)cc1 | -6.2% | -8.95 | -11.6 | -15.4 | -2.85 | -25.1%
25 | Cc1ccc(S(=O)(=O)NC(CO)C(=O)O)cc1 (stereo unspecified) | -1.1% | -18.6 | -30.4 | -24.6 | -46 | -9.65%
26 | CCOC(=O)CC(C#N)C(C)C(=O)OCC (stereo unspecified) | 2.3% | 1.3 | 0.4 | 6.5 | 0.9 | -0.35%
27 | Cc1ccc(-c2ccc(C)cc2)cc1 | -31.2% | -38 | -22.2 | -11.1 | -36.9 | -11.1%
28 | CCOC(=O)/C(C(C)=O)=C1\C(=O)c2ccccc2-c2ccccc21 | 21.6% | 3.5 | 2.8 | -19.2 | 12.9 | 12.5%
29 | COc1ccc(C(C)O)cc1 (stereo unspecified) | 23.2% | 3.2 | 6.25 | 12.9 | -5.65 | 9.15%
30 | CCOc1c(N=Nc2ccccc2[N+](=O)[O-])c(C)nn1C(N)=S | -6.5% | -5.95 | 24.5 | -26.8 | -20.9 | 17.4%
31 | N#Cc1nc(Cc2ccccc2)oc1N | 27.3% | 9.2 | -22 | 18.4 | -26.1 | -22.6%
32 | CCOC(CN=Cc1cccc2ccccc12)OCC | -26.4% | -1.4 | -11.8 | 46.7 | -3.55 | 18.6%
33 | CN1CCC(C(=O)NNc2ccccc2)CC1 | -12.1% | -13.2 | -3.75 | 7.3 | 0.1 | 4.7%
34 | COCn1ccnc1C(=O)c1ccccc1 | -11.4% | -13.8 | -9.65 | -27.1 | -7.25 | -5.15%
35 | CNCCC(Oc1ccccc1OC)c1ccccc1 (stereo unspecified) | 30.2% | 8.9 | -1.2 | 10.8 | 5.25 | 19.1%
36 | O=C(C[n+]1cccc2ccccc21)c1ccc(F)cc1 | -0.05% | -10.3 | 18.1 | 17 | 10.2 | -3%
37 | CSCCC(C(=O)O)N(CC1(O)OCC(O)C(O)C1O)N=O (stereo unspecified) | -18.4% | -24.6 | -17.6 | -9.15 | -11.4 | -11.2%
38 | O=C(Nc1nc(C23CC4CC(CC(C4)C2)C3)cs1)c1cc2cc(Cl)ccc2oc1=O | -32.2% | -37.5 | -2.35 | 10.6 | -28.1 | -38%
39 | C/C(=N/OCCC(=O)O)C1CC1 | -2.85% | -1.65 | -1.35 | 11.8 | 7.9 | -17.6%
40 | COc1ccccc1CNCc1nc2ccccc2[nH]1 | 4.8% | 2.6 | 6.9 | 13.2 | 0.55 | 36.6%
41 | OC1OCC(COc2ccc(Cl)cc2)OC1O (stereo unspecified) | -17.6% | -9.05 | -12.2 | 1.25 | -36.7 | 18.9%
